Data taken from the supplement of paper PMC11634586.
Where a name gives a salt, the structure may show the parent alone. Unmarked numbers belong to inactive results.

system: NCI-H1688; test: inhibition of cell viability relative to untreated control (fraction); higher = stronger growth inhibition, active = 0.5 or more; conditions: 30 µM; 24 h
Method: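 Natural product library (TargetMol, 640 compounds) screened on NCI-H1688 SCLC cells at 30 µM for 24 h; viability by CCK-8 absorbance at 450 nm, normalised to untreated control and expressed as inhibition rate (fraction). Compounds with >50% reduction in viability were selected as hits.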

Compound | inhibition of cell viability
CC[C@@]1([C@@H]2O[C@@H]([C@H]3O[C@@](O)(CO)[C@H](C)C[C@@H]3C)C[C@@H]2C)CC[C@H]([C@]2(C)CC[C@]3(C[C@H](O)[C@@H](C)[C@@H]([C@@H](C)[C@@H](OC)[C@H](C)C(=O)O)O3)O2)O1 [Monensin sodium salt] | 0.761 (active)
O=C1C[C@@H]2OCC=C3CN4CC[C@]56c7ccccc7N1[C@H]5[C@H]2[C@H]3C[C@H]46 [Strychnine Sulfate] | -0.193
CC[C@H](C)[C@H]1O[C@]2(C=C[C@@H]1C)C[C@@H]1C[C@@H](C/C=C(\C)[C@@H](O[C@H]3C[C@H](OC)[C@@H](O[C@H]4C[C@H](OC)[C@@H](O)[C@H](C)O4)[C@H](C)O3)[C@@H](C)/C=C/C=C3\CO[C@@H]4[C@H](O)C(C)=C[C@@H](C(=O)O1)[C@]34O)O2.CO[C@H]1C[C@H](O[C@H]2[C@H](C)O[C@@H](O[C@@H]3/C(C)=C/C[C@@H]4C[C@@H](C[C@]5(C=C[C@H](C)[C@@H](C(C)C)O5)O4)OC(=O)[C@@H]4C=C(C)[C@@H](O)[C@H]5OC/C(=C\C=C\[C@@H]3C)[C@]54O)C[C@@H]2OC)O[C@@H](C)[C@@H]1O [Abamectin] | 1.01 (active)
COC1=C[C@@H]2[C@@H]3Cc4ccc(OC)c(O)c4[C@]2(CCN3C)CC1=O [Sinomenine hydrochloride] | -0.0195
CCC12C=CCN3CC[C@@]4(c5ccc(OC)cc5N(C)[C@H]4[C@@](O)(C(=O)OC)[C@@H]1OC(C)=O)[C@@H]32 (stereo not given in full) [Vindoline] | -0.0958
C#C[C@]1(O)CC[C@H]2[C@@H]3CCC4=CC(=O)CC[C@]4(C)[C@H]3CC[C@@]21C [Ethisterone] | 0.178
C[C@@H]1[C@H](O)[C@@H](C)/C=C/C=C/CC/C=C/C=C/C=C/C=C/[C@H](O[C@H]2O[C@@H](C)[C@H](O)[C@@H](N)[C@H]2O)C[C@@H]2O[C@](O)(C[C@@H](O)[C@H](O)CC[C@@H](O)C[C@@H](O)C[C@@H](O)CC(=O)O[C@H]1C)C[C@H](O)[C@H]2C(=O)O [Nystatin (Fungicidin)] | 0.267
CC(C)=CCC[C@](C)(O)[C@H]1CC[C@]2(C)[C@@H]1[C@H](O)C[C@@H]1[C@@]3(C)CC[C@H](O)C(C)(C)[C@@H]3[C@@H](O[C@@H]3O[C@H](CO)[C@@H](O)[C@H](O)[C@H]3O)C[C@]12C [Ginsenoside Rh1] | 0.0296
CCN1C[C@]2(OC(=O)c3ccccc3NC(C)=O)CC[C@H](OC)[C@@]34[C@@H]2C[C@@H]([C@@H]13)[C@@]1(O)C[C@H](OC)[C@H]2C[C@@H]4[C@]1(O)[C@H]2OC [Lappaconitine] | -0.0777
CCC1=C[C@H]2CN3CCc4c([nH]c5ccccc45)[C@](C(=O)OC)(C2)[C@H]13 [Catharanthine] | 0.0372
CCC(=O)O[C@H]1CC[C@H]2[C@@H]3CC[C@H]4CC(=O)[C@H](C)C[C@]4(C)[C@H]3CC[C@]12C [Drostanolone Propionate] | 0.313
COc1cc([C@@H]2c3cc4c(cc3[C@H](O)[C@H]3COC(=O)[C@H]23)OCO4)cc(OC)c1OC [Podophyllotoxin] | 0.839 (active)
O=C(/C=C/c1ccccc1)OC[C@H]1O[C@@H](O[C@@H]2OC=C[C@H]3[C@H](O)[C@@H]4O[C@]4(CO)[C@@H]23)[C@H](O)[C@@H](O)[C@@H]1O [Picroside I] | 0.253
COc1ccc2c(c1O)-c1c(OC)c(OC)cc3c1[C@H](C2)N(C)CC3 [S-Isocorydine(+)] | 0.0897
C[C@]12CCC(=O)C=C1CC[C@@H]1[C@@H]2C(=O)C[C@]2(C)C(=O)CC[C@@H]12 [Adrenosterone] | -0.0418
CC(=O)O[C@H]1C(=O)[C@@]2(C)[C@H]([C@H](OC(=O)c3ccccc3)[C@]3(O)C[C@H](O)C(C)=C1C3(C)C)[C@]1(OC(C)=O)CO[C@@H]1C[C@@H]2O [Baccatin III] | 0.535 (active)
CC(C)=CCC[C@](C)(O)[C@H]1CC[C@]2(C)[C@@H]1[C@H](O)C[C@@H]1[C@@]3(C)CC[C@H](O[C@@H]4O[C@H](CO)[C@@H](O)[C@H](O)[C@H]4O)C(C)(C)[C@@H]3CC[C@]12C [Ginsenoside Rh2] | 0.269
CCC1=CC2CN3CCc4c([nH]c5ccccc45)C(C(=O)OC)(C2)C13 (stereo not given) [Catharanthine sulfate] | 0.191
C[C@]12CC[C@H]3[C@@H](CCC4=CC(=O)CC[C@@]43C)[C@@H]1CC[C@@H]2O [Testosterone] | 0.182
CC(=O)O[C@@]12CO[C@@H]1C[C@H](O)[C@@]1(C)C(=O)[C@H](O)C3=C(C)[C@@H](OC(=O)[C@H](O)[C@@H](NC(=O)c4ccccc4)c4ccccc4)C[C@@](O)([C@@H](OC(=O)c4ccccc4)[C@H]21)C3(C)C [Deacetyltaxol] | 0.667 (active)

Compound | inhibition of cell viability
C/C=C(\C)C(=O)N[C@@H](c1ccccc1)[C@@H](O)C(=O)O[C@H]1C[C@@]2(O)[C@@H](OC(=O)c3ccccc3)[C@@H]3[C@]4(OC(C)=O)CO[C@@H]4C[C@H](O)[C@@]3(C)C(=O)[C@H](OC(C)=O)C(=C1C)C2(C)C [Cephalomannine] | 0.721 (active)
CN(CC(=O)O)C(=N)NP(=O)(O)O [Creatine phosphate disodium salt] | 0.256
CC1=C2C(=O)[C@H]3[C@@H](CC=C4C[C@@H](O)CC[C@@]43C)[C@@H]2CC[C@]12O[C@@H]1C[C@H](C)CN[C@H]1[C@H]2C [Jervine] | 0.601 (active)
COc1ccc2c(c1)[nH]c1c(C)nccc12 [Harmine hydrochloride] | 0.813 (active)
O=C1C=CC[C@@H]2[C@H]3CCCN4CCC[C@@H](CN12)[C@@H]34 [Sophocarpine] | -0.484
NCCc1ccc(O)cc1 [Tyramine] | 0.176
CNC1CC(N)C(O)C(OC2OC(CO)C(O)C3OC4(OC(C(N)CO)C(O)C(O)C4O)OC23)C1O (stereo not given) [Hygromycin B] | 0.829 (active)
Cc1c2ccncc2c(C)c2c1[nH]c1ccccc12 [Ellipticine] | 0.996 (active)
NCCc1ccccc1 [Phenethylamine] | -0.183
CN1[C@@H]2C[C@@H](OC(=O)[C@H](CO)c3ccccc3)C[C@H]1[C@@H]1O[C@@H]12 [Scopolamine HBr trihydrate] | 0.0269
O=C(O)CC[N+](=O)[O-] [Bovinocidin] | -0.0746
C[C@@H]1C(=O)O[C@H]2[C@H](O)[C@@]34O[C@@H]5OC(=O)[C@H](O)[C@@]56[C@H](C(C)(C)C)[C@H](O)C(OC3=O)[C@]64[C@@]12O (stereo not given in full) [Ginkgolide C] | -0.00562
CCC1=C[C@@H]2CN3CCc4c([nH]c5ccccc45)[C@@](C(=O)OC)(C2)[C@@H]13 [Catharanthine tartrate] | -0.101
CC(C)=CCOc1c2occc2cc2ccc(=O)oc12 [Imperatorin] | 0.0251
O=C1C=CC[C@@H]2[C@H]3CCC[N+]4([O-])CCC[C@@H](CN12)[C@@H]34 (stereo not given in full) [Oxysophocarpine] | -0.0366
CN1CCc2cc3c(cc2C1O)OCO3 (stereo not given) [Hydrastinine hydrochloride] | 0.248
C[C@@]12C(=O)OC(=O)[C@]1(C)[C@H]1CC[C@@H]2O1 [Cantharidin] | 0.983 (active)
S=C=NCc1ccccc1 [Benzyl isothiocyanate] | 0.59 (active)
NCCc1c[nH]c2ccccc12 [Tryptamine] | -0.188
Cc1c([C@H](C)[C@@H]2NC[C@@H](C)C[C@H]2O)ccc2c1C[C@H]1[C@H]2CC=C2C[C@@H](O)CC[C@@]21C [Veratramine] | 0.262
